# PubChem BioAssay (EPA / NIEHS)
# Activity calls are given as the source filed them. How the source made its calls: active means hit-call score of the fitted dose curve at least 0.9, where 1 is the maximum; inactive means score below 0.9.
# Test: APR_HepG2_MitoMembPot_1hr: Apredica 1-hour HepG2 Assay for Mitochondrial Membrane Potential (AID 2282675)
# Details: imaging, actives raise or lower the signal
# Experimental: APR_HepG2_1hr is a cell-based, multiplexed-readout assay that uses HepG2, a human liver cell line, with measurements taken at 1 hour after chemical dosing in a 384-well plate.APR_HepG2_MitoMembPot_1hr is one of 10 assay component(s) measured or calculated from the APR_HepG2_1hr assay. It is designed to make measurements of dye binding, a form of membrane potential reporter, as detected with fluorescence intensity signals by HCS Fluorescent Imaging technology.Data from the assay component APR_HepG2_MitoMembPot_1hr was analyzed into 1 assay endpoint. This assay endpoint, APR_HepG2_MitoMembPot_1hr, was analyzed with bidirectional fitting relative to DMSO as the negative control and baseline of activity. Using a type of membrane potential reporter, gain or loss-of-signal activity can be used to understand changes in the signaling. Furthermore, this assay endpoint can be referred to as a primary readout, because this assay has produced multiple assay endpoints where this one serves a signaling function. To generalize the intended target to other relatable targets, this assay endpoint is annotated to the cell morphology intended target family, where the subfamily is organelle conformation.
# Cells were treated with dimethyl sulfoxide (DMSO) as a solvent control at a final concentration of 0.5% v/v or with compounds in DMSO with a resulting final DMSO concentration of 0.5% v/v. Compound treatment was done at concentrations of 0.39, 0.78, 1.56, 3.12, 6.24, 12.5, 25, 50, 100, and 200 uM in duplicate on each plate. Cells were treated with compounds for 1, 24, or 72 hr. Carbonyl […] m-chloro-phenylhydrazone (CCCP) and taxol were used as positive controls for mitochondrial function and cytoskeletal stability, respectively; DMSO served as the negative control for this experiment. Cells were fixed by the direct addition of 50 uL formaldehyde in Hank's Balanced Salt Solution (HBSS) to a final concentration of 3.7%. After incubation in the fixation medium for 30 min at room temperature (293-298 K), cells were rinsed twice with HBSS and treated with cell permeabilization buffer (16 uL of 0.5% Triton X-100) for 10 min at room temperature (293-298 K) before labeling. For mitochondrial membrane potential and mitochondrial measurements, pre-fixed cells were incubated with 50 uL of MitoTracker Red CMXRos (Invitrogen) at a concentration of 250 nM for 30 min before fixation. In the remaining cases, post-fixed cells were labeled by incubation with a multiplexed mixture of primary antibodies in HBSS for 60 min at room temperature (293-298 K) to detect immunoreactivity of c-Jun (1:500), phospho-histone H3 (1:100), phospho-histone H2A.x (1:200), p53 (1:400), alpha-tubulin (1:200) and Hoechst 33342 (2 ug/mL). Cells were labeled for multiplexed imaging on two separate plates: a) Hoechst 33342, MitoTracker Red, phospho-histone H3, and alpha-tubulin, and b) Hoechst 33342, phospho-histone H2A.x, and c-Jun. A final rinse with HBSS (50 uL) was performed before analysis. The primary and secondary antibodies for the proteins were phospho-histone H3 (rabbit anti-phospho-histone H3 and FITC-donkey anti-rabbit IgG), phospho-histone H2A.x (mouse anti-phospho-histone H2A.x and FITC-donkey anti-mouse IgG), c-Jun (rabbit anti-phospho-c-Jun and Cy3-donkey anti-rabbit IgG), p53 (sheep anti-p53 and Cy5-donkey anti-sheep IgG), alpha-tubulin (mouse anti-alpha-tubulin and Cy5-donkey anti-mouse IgG). These antibodies are available as the CellCiphr HepG2 assay kit (Millipore).Digital images of each well were captured using a Cellomics ArrayScan VTI (Thermo Scientific Cellomics) (0.8 NA objective, 0.63x optical coupler, and XF-93 filter set) at 20x magnification. The images were acquired using the autofocus feature of the ArrayScan instrument, which entails the following steps. First, the camera focuses on channel 1 (Hoechst 33342), where nuclei are identified. Second, a Z offset of 1 um is used for capturing mitochondria (MitoTracker Red). […]
Compound,outcome,AC50
CN(C)C(=O)Nc1cccc(C(F)(F)F)c1,inactive,–
COc1cc(OC)nc(Sc2cccc(Cl)c2C(=O)O)n1,inactive,–
O=[N+]([O-])c1cc(C(F)(F)F)c(Cl)c([N+](=O)[O-])c1Nc1ncc(C(F)(F)F)cc1Cl,–,15 µM (active)
CCCOCC(=Nc1ccc(Cl)cc1C(F)(F)F)n1ccnc1,inactive,–
CN(C)[C@@H]1C(=O)C(C(N)=O)=C(O)[C@@]2(O)C(=O)C3=C(O)c4c(O)cccc4[C@@](C)(O)[C@H]3[C@H](O)[C@@H]12,inactive,–
Cc1nn(-c2cc(NS(C)(=O)=O)c(Cl)cc2Cl)c(=O)n1C(F)F,inactive,–
COc1ccc(C(=CC(=O)N2CCOCC2)c2ccc(Cl)cc2)cc1OC,inactive,–
CCOC(=O)COc1cc(-c2nn(C)c(OC(F)F)c2Cl)c(F)cc1Cl,inactive,–
COc1cccc(C(=O)NN(C(=O)c2cc(C)cc(C)c2)C(C)(C)C)c1C,inactive,–
CCCSP(=O)(OCC)Oc1ccc(Br)cc1Cl (stereo not given),inactive,–
CSc1nnc(C(C)(C)C)c(=O)n1N,inactive,–
S=C1NCCN1,inactive,–
CCc1cccc(CC)c1N(COC)C(=O)CCl,inactive,–
CNC(=O)ON=C(SC)C(=O)N(C)C,inactive,–
CCCCN(CC)c1c([N+](=O)[O-])cc(C(F)(F)F)cc1[N+](=O)[O-],inactive,–
CCNc1nc(Cl)nc(NC(C)(C)C#N)n1,inactive,–
CC(C1CC1)C(O)(Cn1cncn1)c1ccc(Cl)cc1 (stereo not given),inactive,–
CC(C)N(C(=O)SCC(Cl)=C(Cl)Cl)C(C)C,inactive,–
O=C(O)c1cc(Oc2ccc(C(F)(F)F)cc2Cl)ccc1[N+](=O)[O-],inactive,–
CCOC(=O)CC(SP(=O)(OC)OC)C(=O)OCC (stereo not given),inactive,–

Compound,outcome,AC50
CC(C)[C@H](C(=O)O[C@H](C#N)c1cccc(Oc2ccccc2)c1)c1ccc(Cl)cc1,inactive,–
CCOP(=S)(OCC)OC(Cl)C(Cl)(Cl)Cl (stereo not given),inactive,–
Cc1ccn2nc(S(=O)(=O)Nc3c(F)cccc3F)nc2n1,inactive,–
CN1COCN(Cc2cnc(Cl)s2)C1=N[N+](=O)[O-],inactive,–
CCOP(=O)(NC(C)C)Oc1ccc(SC)c(C)c1 (stereo not given),inactive,–
CCC(=NOC/C=C/Cl)C1=C(O)CC(C2CCOCC2)CC1=O (stereo not given),inactive,–
Nc1c(Cl)cc([N+](=O)[O-])cc1Cl,inactive,–
COP(=O)(OC)C(O)C(Cl)(Cl)Cl (stereo not given),inactive,–
CCCCSP(=O)(SCCCC)SCCCC,inactive,–
CCOP(=O)(OCC)Oc1cc(C)nc(C(C)C)n1,inactive,–
C#CC(C)(C)NC(=O)c1cc(Cl)cc(Cl)c1,inactive,–
CCOP(=O)(SC(C)CC)N1CCSC1=O (stereo not given),inactive,–
N#CSCSC#N,inactive,–
CNc1cnn(-c2cccc(C(F)(F)F)c2)c(=O)c1Cl,inactive,–
C#CCC1=C(C)C(OC(=O)C2C(C=C(C)C)C2(C)C)CC1=O (stereo not given),inactive,–
CCOP(=S)(OCC)SCCSCC,inactive,–
CSc1nc(NC(C)C)nc(NC(C)C)n1,inactive,–
Cc1cc(C2CC2)nc(Nc2ccccc2)n1,–,29.2 µM (active)
FC(F)C(F)(F)OCC(Cn1cncn1)c1ccc(Cl)cc1Cl (stereo not given),inactive,–
CCC(=O)Nc1ccc(Cl)c(Cl)c1,inactive,–
